TbPYK inhibitor – blocks Trypanosoma brucei pyruvate kinase; TbPYK enzyme, Kinase-Glo Plus ATP luminescence, 45 min; hit rate 0.12% among 410,000; AID 624173; Potency, µM (series often up to 76.8 µM), without a hit: at the top dose activity, negative = inhibition, hits mostly inhibitors; Q57TT1; also: nearly all actives have a fitted effect of over 50% in size
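Quantitative HTS: titrated library compounds versus trypanosomal pyruvate kinase in TEA buffer (pH 7.2) containing KCl, MgCl2, BSA and Tween-20. Reactions were initiated with ADP, 130 uM final. Kinase-Glo Plus luminescence was read after 45 min at RT.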
RE007 growth inh – less growth of the S. pombe RE007 Vpr strain; S. pombe RE007 Vpr strain, BacTiter-Glo ATP luminescence, 24 h; Potency, µM (highest dose often 92.2 µM), without a hit: top-dose activity change, negative = less growth, actives largely listed as inhibitors; hit rate 0.21% among 360,000; active = well fitted falling curve with a large enough effect; inconclusive = small, poorly fitted or top-dose-only effect; inactive = no such curve, though single readings can be large or run the other way; also: nearly all actives have a fitted effect of over 50% in size
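Fission yeast RE007 carrying one integrated HIV-1 vpr copy, seeded at OD 0.01 in PMG+AL medium with 23 nL pinned compound. Grown 24 h at 30 degrees; viability read by BacTiter-Glo luminescence after 5 min.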
LmPK inhibitor – inhibitors of Leishmania mexicana pyruvate kinase; Q27686; purified LmPK, Kinase-Glo ATP luminescence, 1 h; Potency, µM (top dose mostly 57.5 µM), without a hit: top-dose activity change, negative = inhibition, hits mostly inhibitors; hit rate 0.37% among 290,000
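Kinase-Glo luminescence read after 1 h RT reaction of 0.1 nM LmPK with 0.5 mM PEP and 0.1 mM ADP. Activity scaled between uninhibited and enzyme-free controls.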
Giardia FBPA inh – Giardia lamblia aldolase inhibition. A8B2U2. purified Giardia FBPA. Potency, µM (titrated, usually from 59.6 µM), for inactives: top-dose activity, negative = inhibition, usual class: inhibitors. hit rate 0.71% among 290,000; also: nearly all actives have a fitted effect of over 55% in size
Target sequence (A8B2U2 whole entry, looked up): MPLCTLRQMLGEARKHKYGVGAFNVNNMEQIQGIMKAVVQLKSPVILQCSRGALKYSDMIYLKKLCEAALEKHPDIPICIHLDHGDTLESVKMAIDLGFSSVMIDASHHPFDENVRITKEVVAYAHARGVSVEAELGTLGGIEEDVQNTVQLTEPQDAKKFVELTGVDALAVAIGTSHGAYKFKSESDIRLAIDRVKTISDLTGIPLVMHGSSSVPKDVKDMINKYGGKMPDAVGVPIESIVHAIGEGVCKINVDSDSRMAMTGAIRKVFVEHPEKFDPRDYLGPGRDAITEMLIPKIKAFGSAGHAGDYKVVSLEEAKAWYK
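40 nM FBPA preincubated 10 min at RT with compound (up to 57.5 uM final), then substrate plus GAPDH/TPI/NAD/arsenate coupling and diaphorase/resazurin added. Fluorescence read after 20 min at RT, 525/598 nm.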
Starred values were filed as active, the others as inactive; ? = inconclusive; · = no result shown; [ ] = remark or other dose. This is a sample that favours compounds with a hit; in the whole collection about 0.95% have one here. Unless noted, calls follow the shape of the dose curve; as a rule, active = well fitted curve in the direction sought with a large enough effect; inconclusive = small, poorly fitted or top-dose-only effect, or another doubt; inactive = no such curve, though single readings can be large; an effect the other way counts as inactive or inconclusive. % is scaled to controls: 0 for no effect and ±100 for the full control effect; potency is read from the fitted curve at half-maximal effect.

SMILES | TbPYK inhibitor | RE007 growth inh | LmPK inhibitor | Giardia FBPA inh
O=C(CCN1CCc2ccccc2C(c2ccccc2)C1)c1ccc2c(c1)OCCO2 (stereo unspecified) | ? | 5.62µM* | -1.4% | -14.6%
Cc1cccc(OCC(=O)Nc2ccc3c(c2)nc(CN2CCCCC2)n3C)c1 | 1.7% | 3.2% | -1.5% | -12.1%
O=[N+]([O-])c1cnc2nc(-c3ccncc3)nn2c1O | -10.6% | ? | 12.6µM* | -0.6%
CCCCCC(=O)Nc1nnn(CCC)n1 | -3.1% | 0.2% | -3.9% | 6.2%
Cc1cc(Cl)ccc1-n1c(-c2cccnc2)n[nH]c1=S | 14.1µM* | 12.2% | 8.91µM* | -23.5%
CN1C=CC(=C2C(=O)c3ccccc3C2=O)C=C1 | · | · | 1.8% | -3.3%
NCCC[C@@H](CC(=O)N[C@@H]1CCCC[C@H]1C(=O)N[C@H](CC(=O)N[C@@H](CCC(=O)O)CC(=O)O)Cc1c[nH]c2ccccc12)NC(=O)C[C@H](Cc1c[nH]c2ccccc12)NC(=O)[C@@H]1CNCC[C@H]1N | · | · | · | -20.1%
C/C(=N/NC(=O)c1cccs1)c1c(C)[nH]n(-c2nc3ccccc3s2)c1=O | ? | ? | 20µM* | -23.3%
CC(=O)N[C@@H]1C(O)OC(CO)C(O)C1O (stereo partly specified) | -0.3% | · | · | -0.5%
O=C(NCc1ccccc1)c1ncn(Cc2ccccc2)c1C(=O)NCc1ccccc1 | -7.1% | 11.9% | · | ·
c1ccc2c(-c3cnn4cc(-c5ccc(N6CCNCC6)cc5)cnc34)ccnc2c1 | 0.0% | · | · | ·
Cc1nc(-c2coc3c(O)c(O)ccc3c2=O)cs1 | · | · | · | 14.1µM*
CCOC(=O)c1c(/N=C/c2c(O)n(-c3ccccc3F)c(=S)[nH]c2=O)sc2c1CCCC2 | -22.4% | -16.8% | 2.9% | 17.7µM*
COC(=O)Cc1ccc2sc(-c3ccccc3)nc2c1 | ? | ? | 14.1µM* | -5.5%
CCCOc1ccc(N2C(=O)CC(N3CCCC(C(=O)N4CCCC4)C3)C2=O)cc1 (stereo unspecified) | -11.8% | 17.8µM* | 2.0% | 5.7%
CCCSc1nn2c(=O)c3ccccc3nc2s1 | 6.6% | ? | 14.1µM* | 1.1%
CCN(C(=O)C1CCN(S(=O)(=O)c2ccc3c(c2)CCCN3C(=O)C2CCC2)CC1)c1cccc(C)c1 | -2.4% | · | · | ·
Cc1cc(-c2nc3ccccc3[nH]2)ccc1N | -11.6% | ? | 15.8µM* | -3.3%
CC(C)Cn1c(-c2nn(C)cc2Cl)n[nH]c1=S | ? | 11.1% | 12.6µM* | ·
COC(=O)Cc1[nH]n(-c2nc3ccccc3s2)c(=O)c1C(C)=Nc1ccc(C)cc1 | -4.7% | ? | 0.0% | -9.0%
Cc1onc(-c2ccccc2)c1-c1n[nH]c(=S)n1-c1ccccc1Cl | ? | -7.2% | 17.8µM* | -7.7%
CCOC(=O)c1c(C)oc2c1c1c(c3ccccc32)OCN(Cc2cccnc2)C1 | -3.2% | -3.4% | 0.0% | 5µM*
CCSC1(SCC)N=C(N)C2(C#N)C(c3ccc(F)cc3)C12C#N (stereo unspecified) | -6.8% | 4.47µM* | -3.7% | -4.8%
O=c1c2ccccc2cnn1Cc1n[nH]c(=S)n1-c1ccc(F)c(Cl)c1 | ? | -7.6% | 2.0% | 5.4%
COc1ccc(C(=O)/C(=C/O)N=Nc2ccc(F)cc2)cc1 | -24.6% | -47.8% | -1.5% | 1.5%
SMILES | TbPYK inhibitor | RE007 growth inh | LmPK inhibitor | Giardia FBPA inh
CCOc1cc(CNc2ccc3[nH]c(=O)[nH]c3c2)ccc1OCC(=O)NC(C)(C)C | -9.7% | 16.4% | 2.1% | ?
C=CCN1c2ccccc2[C@]23C[C@@H](C(=O)OC)N(C(=O)COCc4ccccc4)C2=NC(C(=O)OC)=C(C(=O)OC)[C@H]13 | · | · | 0.0%[11.5 µM] | 6.0%[12.9 µM]
O=[N+]([O-])c1cccnc1N/N=C/c1ccccc1O | -26.8% | -0.5% | 14.1µM* | 0.3%
Cc1ccc(N=N/C(=C\O)C(=O)c2ccncc2)cc1 | 0.4% | 20µM* | 9.9% | -19.5%
Oc1cc2c(cc1O)[C@H]1c3ccc(O)c(O)c3OC[C@@]1(O)C2 | 5.62µM* | -26.7% | · | ?
NNC(=O)Nc1cccc(C(F)(F)F)c1 | -4.2% | 14.5% | 4.6% | -7.0%
O=[N+]([O-])c1cc(CN2CCCC2)c2cccnc2c1O | 1.6% | -9.3% | -0.5% | 17.7µM*
Cc1oc(=O)c(NC(=O)c2cccc(Cl)c2)cc1C(=O)c1ccccc1 | ? | 14.1µM* | -1.8% | -19.0%
COc1cc(/C=C2\C(=O)NC(=O)N(c3ccccc3)C2=O)c([N+](=O)[O-])cc1OC | ? | -13.6% | 0.3% | ?
Cc1ccc2c(n1)Oc1ccc(C(C)C(=O)OCC(=O)N(C)C)cc1C2 (stereo unspecified) | -11.7% | · | · | ·
Cc1ccc2oc(-c3ccccc3)nc2c1 | -6.6% | -8.5% | 15.8µM* | -7.5%
S=c1[nH]nc(-c2ccc3ccccc3n2)n1-c1ccccc1Cl | -10.7% | -17.1% | 28.2µM* | -18.8%
CC(C)(C)c1nnc(NC(=O)c2ccc(Cl)nc2)s1 | 4.7% | -4.9% | 8.6% | 5µM*
CCCCCCCCCCCCCC[C@@H](O)[C@@H](O)[C@H](CO)NC(C)=O | · | · | · | 1.2%
O=C(/C=C/c1ccc(O)c(O)c1)OC1C(O)CC(OC(=O)/C=C/c2ccc(O)c(O)c2)(C(=O)O)CC1O (stereo unspecified) | ? | 2.6% | 2µM* | -25.3%
Cc1cccnc1Nc1nc(-c2ccccn2)cs1 | -7.6% | 39.8µM* | -5.3% | ?
CCOC1=CC2=C(C(=O)C(Cl)=CC2=O)[C@@H]2CN(S(=O)(=O)c3ccc(C)cc3)[C@@H](c3ccccc3)[C@H]12 | 2.51µM* | 6.2% | · | ·
CN(C)c1ccc(/C=C/C=C2/C(=O)NC(=O)N(c3ccccc3)C2=O)cc1 | ? | -20.9% | 12.6µM* | -21.1%
CC(=NNC(=S)N1CCN(c2ccccn2)CC1)c1ccccn1 | -18.8% | -16.3% | · | ·
Cc1ccccc1-n1c(N)c(C(=O)Nc2ccc(F)cc2)sc1=S | -6.5% | 4.3% | 1.3% | -0.6%
C/C(CC(=O)Nc1cc(Cl)ccc1Cl)=N\NC(N)=S | -11.6% | -10.3% | -7.1% | ?
COc1ccc(-c2nc3ccccc3[nH]2)cc1 | ? | ? | 12.6µM* | -17.2%
O=C(CN1C(=O)c2ccccc2C1=O)C(O)CN1C(=O)c2ccccc2C1=O (stereo unspecified) | -5.5% | -15.0% | · | ·
CCC1(CC)Cc2ccccc2-c2nc(NN)[nH]c(=O)c21 | 0.8% | -9.3% | 0.9% | ?
Oc1cccc(-c2nc3ccccc3s2)c1 | ? | ? | -16.3% | -6.9%
COc1ccc(S(=O)(=O)N2CCOC23CCN(S(C)(=O)=O)CC3)cc1 | -3.9% | -0.2% | · | ·
CCc1ccc(C2=NN(C(C)=O)C(c3ccco3)C2)cc1 (stereo unspecified) | -5.1% | -21.1% | 15.8µM* | 3.4%
Cc1ccsc1/C=N/NC(=S)NCc1ccccc1 | -6.3% | 3.4% | -4.0% | 15.8%
O=C(CCN1Cc2ccccc2C1)c1ccc2c(c1)OCCO2 | ? | ? | -0.1% | -5.6%

Source: PubChem (National Center for Advancing Translational Sciences (NCATS))
